The target of assay [1] is T1, Muscle, skeletal receptor tyrosine-protein kinase (Homo sapiens) (UniProt O15146).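 Further: reported value is the mean percent inhibition of MuSK kinase.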
T1 sequence (whole entry): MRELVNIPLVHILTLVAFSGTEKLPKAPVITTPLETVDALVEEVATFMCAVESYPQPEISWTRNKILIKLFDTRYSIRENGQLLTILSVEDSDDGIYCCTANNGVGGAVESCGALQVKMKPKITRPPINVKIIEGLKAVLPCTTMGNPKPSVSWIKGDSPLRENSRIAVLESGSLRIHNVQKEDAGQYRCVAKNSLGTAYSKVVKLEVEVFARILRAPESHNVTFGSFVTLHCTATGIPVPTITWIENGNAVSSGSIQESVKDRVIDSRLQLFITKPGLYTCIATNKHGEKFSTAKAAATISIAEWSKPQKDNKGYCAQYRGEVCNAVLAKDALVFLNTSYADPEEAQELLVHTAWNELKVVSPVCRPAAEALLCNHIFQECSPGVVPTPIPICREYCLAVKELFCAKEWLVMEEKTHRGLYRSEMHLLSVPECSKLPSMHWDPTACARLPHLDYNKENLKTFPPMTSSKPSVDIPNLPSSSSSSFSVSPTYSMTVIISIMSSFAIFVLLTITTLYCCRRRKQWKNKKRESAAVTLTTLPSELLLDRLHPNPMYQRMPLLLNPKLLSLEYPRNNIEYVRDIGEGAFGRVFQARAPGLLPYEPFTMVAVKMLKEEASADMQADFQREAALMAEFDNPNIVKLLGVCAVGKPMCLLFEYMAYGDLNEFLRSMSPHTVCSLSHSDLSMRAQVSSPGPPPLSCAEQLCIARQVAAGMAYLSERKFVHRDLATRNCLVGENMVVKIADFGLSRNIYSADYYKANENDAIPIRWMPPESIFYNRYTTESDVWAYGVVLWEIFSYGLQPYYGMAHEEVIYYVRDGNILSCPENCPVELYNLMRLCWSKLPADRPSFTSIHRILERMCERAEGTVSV
The following applies: at 1 µM.

Assay [2] has as its target Platelet-derived growth factor receptor alpha (Homo sapiens) (UniProt P16234). The following applies: at 0.1 µM.
The target is the same in assay [3]. The following applies: at 1 µM.
For assay [4], the system named is Platelet-derived growth factor receptor alpha (Homo sapiens), P16234 [D842V]. The following applies: at 0.1 µM.
The test system is the same in assay [5]. As to conditions: at 1 µM.
Assay [6] deals with Platelet-derived growth factor receptor alpha (Homo sapiens), P16234 [T674I]. As to conditions: at 0.1 µM.
Chain of Platelet-derived growth factor receptor alpha (Homo sapiens), P16234 [T674I] (P16234 whole entry T674I): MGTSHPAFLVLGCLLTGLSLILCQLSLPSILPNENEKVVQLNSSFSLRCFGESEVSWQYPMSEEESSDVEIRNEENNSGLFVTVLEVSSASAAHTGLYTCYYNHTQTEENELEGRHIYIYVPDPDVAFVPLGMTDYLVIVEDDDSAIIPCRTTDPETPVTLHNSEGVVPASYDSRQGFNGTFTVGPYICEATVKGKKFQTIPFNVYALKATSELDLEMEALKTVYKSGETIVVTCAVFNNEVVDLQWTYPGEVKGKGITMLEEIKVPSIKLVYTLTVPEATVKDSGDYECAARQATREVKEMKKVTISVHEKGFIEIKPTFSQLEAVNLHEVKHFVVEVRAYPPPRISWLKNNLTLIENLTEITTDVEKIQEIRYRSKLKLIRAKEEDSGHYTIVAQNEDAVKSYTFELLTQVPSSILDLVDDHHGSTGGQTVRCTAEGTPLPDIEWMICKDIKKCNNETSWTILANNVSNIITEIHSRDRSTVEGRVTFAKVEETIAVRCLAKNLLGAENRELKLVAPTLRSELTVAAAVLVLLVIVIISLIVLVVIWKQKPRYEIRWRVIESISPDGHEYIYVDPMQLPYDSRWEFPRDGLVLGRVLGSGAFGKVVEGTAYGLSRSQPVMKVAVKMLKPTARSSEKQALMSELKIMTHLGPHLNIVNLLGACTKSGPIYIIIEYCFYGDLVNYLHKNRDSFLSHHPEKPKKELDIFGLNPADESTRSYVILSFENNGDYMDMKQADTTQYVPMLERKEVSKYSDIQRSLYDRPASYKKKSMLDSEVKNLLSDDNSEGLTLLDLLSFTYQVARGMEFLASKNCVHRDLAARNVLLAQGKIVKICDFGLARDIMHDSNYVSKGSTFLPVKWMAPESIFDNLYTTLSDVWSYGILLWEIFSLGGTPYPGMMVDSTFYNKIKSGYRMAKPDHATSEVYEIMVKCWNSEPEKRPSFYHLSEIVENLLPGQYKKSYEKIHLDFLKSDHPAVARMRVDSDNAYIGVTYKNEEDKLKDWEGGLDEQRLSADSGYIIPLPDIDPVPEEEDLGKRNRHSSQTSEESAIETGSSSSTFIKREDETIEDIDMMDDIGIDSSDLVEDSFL
Assay [7] has the same test system. The following applies: at 1 µM.
Assay [8] has as its system Platelet-derived growth factor receptor alpha (Homo sapiens), P16234 [V561D]. The following applies: at 0.1 µM.
The test system is the same in assay [9]. The following applies: at 1 µM.
In assay [10] the target is Platelet-derived growth factor receptor beta (Homo sapiens) (UniProt P09619). The following applies: at 0.1 µM.
Chain of Platelet-derived growth factor receptor beta (Homo sapiens) (P09619 whole entry): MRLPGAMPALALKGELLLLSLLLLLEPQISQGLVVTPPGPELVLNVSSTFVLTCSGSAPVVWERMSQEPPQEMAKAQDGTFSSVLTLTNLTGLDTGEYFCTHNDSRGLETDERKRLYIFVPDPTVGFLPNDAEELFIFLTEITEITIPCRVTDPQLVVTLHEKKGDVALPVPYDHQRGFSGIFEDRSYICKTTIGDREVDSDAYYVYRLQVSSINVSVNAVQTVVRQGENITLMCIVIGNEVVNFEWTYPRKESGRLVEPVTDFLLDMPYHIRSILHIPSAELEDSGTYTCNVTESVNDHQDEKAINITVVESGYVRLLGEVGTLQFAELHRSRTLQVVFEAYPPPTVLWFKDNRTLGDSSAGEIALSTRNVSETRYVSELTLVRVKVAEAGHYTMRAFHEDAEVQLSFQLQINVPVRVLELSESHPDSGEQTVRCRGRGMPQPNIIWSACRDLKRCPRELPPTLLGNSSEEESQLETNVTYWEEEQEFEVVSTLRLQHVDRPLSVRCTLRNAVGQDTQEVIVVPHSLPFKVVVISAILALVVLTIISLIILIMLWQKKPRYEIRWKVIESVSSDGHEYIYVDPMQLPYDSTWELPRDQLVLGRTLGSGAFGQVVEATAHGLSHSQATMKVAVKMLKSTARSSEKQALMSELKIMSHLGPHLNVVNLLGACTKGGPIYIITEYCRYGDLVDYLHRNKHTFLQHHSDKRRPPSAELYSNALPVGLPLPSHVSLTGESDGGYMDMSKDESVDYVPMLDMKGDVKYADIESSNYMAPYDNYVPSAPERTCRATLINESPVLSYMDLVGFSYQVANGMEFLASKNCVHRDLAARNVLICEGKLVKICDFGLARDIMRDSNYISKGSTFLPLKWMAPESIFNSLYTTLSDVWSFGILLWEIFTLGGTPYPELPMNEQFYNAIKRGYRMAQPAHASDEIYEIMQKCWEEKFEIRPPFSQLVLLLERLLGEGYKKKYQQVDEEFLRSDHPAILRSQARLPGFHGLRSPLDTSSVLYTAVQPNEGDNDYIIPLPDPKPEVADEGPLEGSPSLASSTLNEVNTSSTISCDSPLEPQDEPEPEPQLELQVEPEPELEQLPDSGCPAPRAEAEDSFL
The target is the same in assay [11]. As to conditions: at 1 µM.
Assay [12] concerns the target Tyrosine-protein kinase FRK (Homo sapiens) (UniProt P42685). As to conditions: at 0.1 µM.
The target is the same in assay [13]. As to conditions: at 1 µM.
Assay [14] concerns the target Protein-tyrosine kinase 2-beta (Homo sapiens) (UniProt Q14289). The following applies: at 0.1 µM.
Assay [15] has the same target. The following applies: at 1 µM.
For assay [16], the target named is Proto-oncogene tyrosine-protein kinase receptor Ret (Homo sapiens) (UniProt P07949). The following applies: at 0.1 µM.
The target is the same in assay [17]. The following applies: at 1 µM.
The subject of assay [18] is Proto-oncogene tyrosine-protein kinase receptor Ret (Homo sapiens), P07949 [V804L]. As to conditions: at 0.1 µM.
Assay [19] has the same test system. As to conditions: at 1 µM.
Assay [20] concerns Proto-oncogene tyrosine-protein kinase receptor Ret (Homo sapiens), P07949 [Y791F]. As to conditions: at 0.1 µM.

Values joined by “and” are separate entries in the source; they are usually repeats but may differ in a detail not shown here. Equal entries are not always repeated.

Chain of Proto-oncogene tyrosine-protein kinase receptor Ret (Homo sapiens), P07949 [V804L] (P07949 whole entry V804L): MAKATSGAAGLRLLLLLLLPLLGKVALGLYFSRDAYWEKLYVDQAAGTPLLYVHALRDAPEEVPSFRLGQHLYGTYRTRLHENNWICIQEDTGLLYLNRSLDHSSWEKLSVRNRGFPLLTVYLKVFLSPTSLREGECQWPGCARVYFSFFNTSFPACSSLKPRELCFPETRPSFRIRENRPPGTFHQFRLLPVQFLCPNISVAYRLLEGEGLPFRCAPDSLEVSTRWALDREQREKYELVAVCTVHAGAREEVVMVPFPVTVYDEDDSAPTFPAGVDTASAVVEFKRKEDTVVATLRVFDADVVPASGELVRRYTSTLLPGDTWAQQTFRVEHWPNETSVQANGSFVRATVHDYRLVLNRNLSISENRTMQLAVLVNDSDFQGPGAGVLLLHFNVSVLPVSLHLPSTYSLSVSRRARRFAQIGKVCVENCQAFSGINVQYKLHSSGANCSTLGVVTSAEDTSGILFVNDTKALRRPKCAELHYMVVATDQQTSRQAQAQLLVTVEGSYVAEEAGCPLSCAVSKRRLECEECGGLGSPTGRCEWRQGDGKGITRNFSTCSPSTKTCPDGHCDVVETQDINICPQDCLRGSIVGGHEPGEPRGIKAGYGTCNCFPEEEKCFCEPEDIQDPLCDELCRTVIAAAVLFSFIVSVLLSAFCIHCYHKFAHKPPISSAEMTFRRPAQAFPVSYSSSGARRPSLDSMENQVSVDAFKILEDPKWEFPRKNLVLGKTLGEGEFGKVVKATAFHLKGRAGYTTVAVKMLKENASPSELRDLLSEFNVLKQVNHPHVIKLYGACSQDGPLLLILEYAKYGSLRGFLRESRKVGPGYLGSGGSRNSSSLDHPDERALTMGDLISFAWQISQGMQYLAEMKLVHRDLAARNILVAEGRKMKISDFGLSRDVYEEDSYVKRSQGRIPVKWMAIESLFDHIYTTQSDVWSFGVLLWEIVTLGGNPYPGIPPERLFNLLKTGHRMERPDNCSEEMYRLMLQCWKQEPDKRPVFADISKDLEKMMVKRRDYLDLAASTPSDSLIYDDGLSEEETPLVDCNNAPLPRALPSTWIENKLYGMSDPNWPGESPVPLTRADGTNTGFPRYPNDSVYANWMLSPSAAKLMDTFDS
Chain of Protein-tyrosine kinase 2-beta (Homo sapiens) (Q14289 whole entry, looked up): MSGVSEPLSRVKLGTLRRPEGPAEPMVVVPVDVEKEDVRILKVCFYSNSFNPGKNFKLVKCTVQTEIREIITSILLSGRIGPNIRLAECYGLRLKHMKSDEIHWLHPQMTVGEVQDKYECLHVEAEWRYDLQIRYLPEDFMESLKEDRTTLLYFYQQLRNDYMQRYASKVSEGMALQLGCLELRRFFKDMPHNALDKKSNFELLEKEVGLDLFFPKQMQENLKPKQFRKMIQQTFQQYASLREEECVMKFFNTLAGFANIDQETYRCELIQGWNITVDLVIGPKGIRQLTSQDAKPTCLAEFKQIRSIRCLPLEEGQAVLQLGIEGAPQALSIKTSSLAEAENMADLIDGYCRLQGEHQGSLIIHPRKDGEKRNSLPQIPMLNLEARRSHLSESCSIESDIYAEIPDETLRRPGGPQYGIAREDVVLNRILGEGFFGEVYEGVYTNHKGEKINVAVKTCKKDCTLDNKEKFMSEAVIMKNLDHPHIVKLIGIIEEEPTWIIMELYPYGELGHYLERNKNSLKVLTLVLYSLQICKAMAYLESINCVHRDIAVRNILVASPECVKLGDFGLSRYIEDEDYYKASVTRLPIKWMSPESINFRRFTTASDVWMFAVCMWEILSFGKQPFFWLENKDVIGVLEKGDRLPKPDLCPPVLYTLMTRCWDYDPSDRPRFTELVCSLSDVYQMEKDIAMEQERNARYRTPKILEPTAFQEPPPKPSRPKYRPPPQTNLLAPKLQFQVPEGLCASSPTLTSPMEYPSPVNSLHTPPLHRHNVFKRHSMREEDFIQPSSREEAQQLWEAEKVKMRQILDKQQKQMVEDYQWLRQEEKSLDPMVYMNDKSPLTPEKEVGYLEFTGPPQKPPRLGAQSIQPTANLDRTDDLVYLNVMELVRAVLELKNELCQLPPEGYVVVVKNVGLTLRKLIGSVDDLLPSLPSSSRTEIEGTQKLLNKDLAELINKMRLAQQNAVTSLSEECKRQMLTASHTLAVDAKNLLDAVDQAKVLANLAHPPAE
Chain of Tyrosine-protein kinase FRK (Homo sapiens) (P42685 whole entry): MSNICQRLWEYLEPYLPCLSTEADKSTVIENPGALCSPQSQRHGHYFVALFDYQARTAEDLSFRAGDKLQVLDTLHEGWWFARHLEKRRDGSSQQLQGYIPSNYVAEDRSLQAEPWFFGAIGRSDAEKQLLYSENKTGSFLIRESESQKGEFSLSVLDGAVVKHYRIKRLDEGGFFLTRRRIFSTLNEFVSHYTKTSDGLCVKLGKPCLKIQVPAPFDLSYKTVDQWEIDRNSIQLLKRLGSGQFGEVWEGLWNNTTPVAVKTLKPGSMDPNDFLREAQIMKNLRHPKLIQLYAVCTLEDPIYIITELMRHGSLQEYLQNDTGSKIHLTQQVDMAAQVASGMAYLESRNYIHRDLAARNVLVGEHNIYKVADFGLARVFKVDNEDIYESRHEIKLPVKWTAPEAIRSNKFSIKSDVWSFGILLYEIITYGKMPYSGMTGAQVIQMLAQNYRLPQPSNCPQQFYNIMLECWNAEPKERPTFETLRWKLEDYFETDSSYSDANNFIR

As a reminder, the inhibition is the drop in the measured response relative to a control, in per cent. As for `CC(C)c1ccc(-c2cc(-c3c[nH]nc3-c3ccccn3)ccn2)cc1`, the inhibition in assay [1] came to 6.85%; in assay [2], 10%; in assay [3], 19.8%; in [4], 5.82%; in [5] it was 34.2%; in assay [6], 4.22%. Moreover, the inhibition in assay [7] is 3.25%; in assay [8], 5.56%; in [9] it was 20.6%; in [10] it was 3.19%; in assay [11], 11.4%; in [12], -0.8%. In addition, the inhibition in [13] is -0.88%; in [14] it was 1.78%; in [15], 3.36%; in assay [16] it was 2.14%; in assay [17] it was 5.62%; in [18], 3.27%. The inhibition amounted to 2.58% in assay [19] and 5.08% in assay [20].

Consider `N#Cc1ccc2c(-c3ccnc(NC4CC4)n3)c(-c3ccc(F)cc3)nn2c1`, for which the inhibition in assay [1] was -0.28%; in assay [2], 2.76%; in assay [3], 11.6%; in assay [4] it was -0.1%; in [5] it was 6.91%; in assay [6], 6.42%. For the same compound, the inhibition was 6.15% in [7]; 1.97% in assay [8]; 8.16% in assay [9]; 2.34% in [10]; 16.8% in assay [11]; 1.44% in [12]. Also, the inhibition was 0.3% in assay [13]; -1.69% in [14]; 0.44% in assay [15]; 5.41% in assay [16]; 8.1% in assay [17]; 3.66% in assay [18]. Moreover, the inhibition in [19] is 2.65%; in assay [20], 4.65%.

Turning to `O=C(O[C@H]1CN[C@H](C#Cc2cc3ncnc(Nc4ccc5c(cnn5Cc5ccccc5)c4)c3s2)C1)N1CCOCC1`, the inhibition in assay [1] is -0.19%; in assay [2], 2.17%; in assay [3], 8.81%; in [4], 2.71%; in [5], 3.09%; in [6], -0.12%. In addition, the inhibition was determined as 2.78% in [7]; 2.22% in assay [8]; 2.22% in assay [9]; 2.18% in assay [10]; 6.66% in [11]; 0.07% in assay [12]. In addition, the inhibition in assay [13] was -1.26%; in [14] it was 1.18%; in assay [15], -1.26%; in assay [16] it was 2.44%; in assay [17], 4.66%; in assay [18] it was 2.83%. The results for the inhibition in [19] and in [20] were 4.7% and 2.45%, respectively.

Consider `Fc1ccc(Nc2nccc(-c3c(-c4ccc(C(F)(F)F)cc4)nn4ncccc34)n2)cc1F`, for which the inhibition in [1] is 2.81%; in assay [2], 8.86%; in [3], 7.72%; in assay [5], 4.26%; in [6], 4.35%; in assay [7] it was 6.66%. For the same compound, the inhibition was 3.46% in [8]; 2.39% in assay [9]; 2.15% in assay [10]; 3.62% in assay [11]; 0.45% in assay [12]; 0.39% in assay [13]. Besides, the inhibition in assay [14] was 4.12%; in assay [15], 9.36%; in assay [16], 4%; in assay [17] it was 6.84%; in [18] it was 1.24%; in assay [19], -1.13%. For the same compound, the inhibition in [20] stood at 5.34%.

In the case of `Cc1nnc(-c2cccc(-c3ccc(C(=O)NCC4CC4)cc3)c2)o1`, the inhibition in [1] came out at 6.37%; in assay [2] it was 13.9%; in [3], 15.2%; in assay [4], 2.78%; in assay [5], 5.47%; in [6] it was 6.98%. Further, the inhibition in assay [7] was 11.6%; in [8], 4.66%; in assay [9] it was 3.3%; in assay [10] it was 5.4%; in assay [11] it was 8.15%; in assay [12] it was 1.96%. The inhibition is 3.45% in assay [13]; 12.3% in assay [14]; 9.85% in [15]; 4.13% in assay [16]; 7.32% in assay [17]; 4.63% in assay [18]. Also, the inhibition was found to be 16.7% in assay [19] and 5% in [20].

As for `FC(F)(F)CNc1nccc(-c2cnn3ncccc23)n1`, the inhibition in assay [1] is -2.34%; in assay [2], 0.78%; in assay [3], 10.1%; in assay [5], 4.9%; in [6], 1.52%; in [7], 4.54%. Moreover, the inhibition in assay [8] came out at 0.59%; in assay [9] it was 2.85%; in assay [10], 2.11%; in [11] it was 3.09%; in assay [12], 1.82%; in assay [13], 1.72%. The inhibition in [14] is -0.29%; in assay [15] it was 2.94%; in assay [16] it was 3.97%; in assay [17], 2.84%; in assay [18] it was 1.22%; in assay [19], 3.68%. Further, the inhibition in assay [20] is 1.04%.

For the compound `Nc1ncnc2occ(-c3ccc(NC(=O)Nc4cc(C(F)(F)F)ccc4F)cc3)c12`, the inhibition is 94.1% and 97.6% in [1]; 80.4% and 68.5% in assay [2]; 93.4% and 90.3% in assay [3]; 17% and 8.08% in assay [4]; 75.6% and 72.8% in [6]; 97.9% and 83% in assay [7]. For the same compound, the inhibition in assay [8] was 88.8% and 81.8%; in assay [9], 97.9% and 96.5%; in assay [10], 48.5% and 28.9%; in assay [11], 86.7% and 81.4%; in assay [12], 2.63% and 2.3%; in assay [13], 19.1% and 11.8%. For the same compound, the inhibition in assay [14] is 4.45% and -2.3%; in assay [16], 85.3% and 84.5%; in assay [17], 90.7% and 88.5%; in [18], 68.3% and 62.2%; in [19], 84.7% and 81.1%; in assay [20] it was 79.2% and 72.6%.

Values taken from ChEMBL document CHEMBL1961873, “Compounds: GSK PKIS; Assays: Nanosyn kinase panel” (2012).
